In PubChem BioAssay (NCATS):
Results filed as inconclusive are left out. Entries that show only a call come without a potency. The source made the active and inactive calls. Calls come from the whole dose curve; as a rule, active = well fitted inhibition curve with a large enough effect; inconclusive = small, poorly fitted or top-dose-only effect; inactive = flat fitted curve, though single readings scatter.

The compounds below were run against Calcium and integrin-binding protein 1 (Homo sapiens) (UniProt Q99828) (assay: Primary qHTS for Identification of Calcium Integrin Binding Protein 1 (CIB1) Competitor (AID 1508620;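 note: GST tagged CIB1 binding a fluorescein labelled alphaIIb integrin peptide tracer; top concentration of the series differs between compounds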)). Details: CIB1-GST / FITC-alphaIIb peptide fluorescence polarization; series mostly up to 57.7 µM.
Outline: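 Fluorescence polarization competition: CIB1-GST (1 uM final) preincubated with compound 15 min at room temperature, then FITC-labeled alphaIIb peptide (100 nM final) added for another 15 min. Polarization read at Ex 480/Em 540.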

Sequence of Calcium and integrin-binding protein 1 (Homo sapiens) (Q99828 whole entry, looked up): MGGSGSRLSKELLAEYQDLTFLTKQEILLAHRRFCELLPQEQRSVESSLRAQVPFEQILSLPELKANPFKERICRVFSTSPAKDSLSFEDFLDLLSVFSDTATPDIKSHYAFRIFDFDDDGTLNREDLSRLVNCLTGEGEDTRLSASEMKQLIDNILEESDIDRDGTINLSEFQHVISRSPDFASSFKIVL

SMILES	Potency
O=C(O)Cc1nn(Cc2nc3cc(C(F)(F)F)ccc3s2)c(=O)c2nccnc12	inactive
CCNC(=O)[C@@H]1CCCN1C(=O)[C@H](CCCN=C(N)N)NC(=O)[C@H](CC(C)C)NC(=O)[C@@H](C)NC(=O)[C@H](Cc1ccc(O)cc1)NC(=O)[C@H](CO)NC(=O)[C@H](Cc1c[nH]c2ccccc12)NC(=O)[C@H](Cc1cnc[nH]1)NC(=O)[C@@H]1CCC(=O)N1	inactive
CC1CCC(=O)CC(O)C(O)CC(=O)O1 (stereo not given)	inactive
C[C@@H]1O[C@@H](O[C@H]2[C@H](OC(=O)C34CCC(C)(C)CC3C3=CCC5C6(C)CC(O)C(O[C@@H]7O[C@H](CO)[C@@H](O)[C@H](O)[C@H]7O)C(C)(C(=O)O)C6CCC5(C)C3(CO)CC4)O[C@H](C)[C@H](O)[C@@H]2O)[C@H](O)[C@H](O)[C@H]1O[C@@H]1OC[C@@H](O)[C@H](O)[C@H]1O (stereo not given in full)	inactive
Cn1ccnc1CCOC(c1cc2nccc(C(=O)O)c2[nH]1)c1ccccc1Cl (stereo not given)	inactive
c1ccc(Nc2nc3c(s2)CCCc2[nH]ncc2-3)nc1	inactive
O=C(O)C[C@H](O)C[C@H](O)/C=C/c1c(C2CC2)nc2ccccc2c1-c1ccc(F)cc1	inactive
CCC[C@@H]1C[C@@H](C(=O)N[C@@H]([C@H]2O[C@H](SC)[C@H](O)[C@@H](O)[C@@H]2O)[C@@H](C)O)N(C)C1	inactive
Cn1c(=O)cc(N2CCCC(N)C2)n(Cc2ccccc2C#N)c1=O (stereo not given)	inactive
C=C1C2(CCC(=O)OC2(C)C)CC(OC(=O)/C(C)=C/C)C2(C)C13OC14C(=O)OC(C)(C(=O)C12C(=O)OC4C)C3OC(C)=O (stereo not given)	inactive
